Assay [1] in a line: antimalarial activity against Dd2 strain (AID 2302;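 active = growth inhibition above 50% at the single 2 µM test dose, taken to imply half-maximal potency below 2 µM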;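 also: 0% = DMSO untreated growth and 100% = chloroquine plus artemisinin killed control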). The settings on record: P. falciparum Dd2 in RBCs, LDH growth readout, 72 h; at 2 µM; active compounds read high.
The nature of assay [2]: HepG2 cytotoxicity, primary screen, cytotoxicity control for P. falciparum antimalarial project, cell-based, ATP luminescence (AID 2303;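 active = inhibition above 50%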;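 also: 0% = DMSO wells and 100% = digitonin-killed cells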). The settings on record: HepG2 viability, 24-48 h, at 10 µM, active compounds read high.
Assay [3] concerns the target L-lactate dehydrogenase (Plasmodium falciparum (isolate CDC / Honduras)) (UniProt Q27743). As to the kind of experiment: PfLDH activity inhibition – cell lysate, 3D7 strain, counter-screen for P. falciparum growth inhibition project (AID 2304).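 Also: 0% = vehicle and 100% = reference inhibitor.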 The settings on record: P. falciparum 3D7 crude extract, LDH APAD/NBT absorbance; at 2 µM; active compounds read high. Background: The purpose of a counterscreen is to sort out artefacts and off-target activity.

A short description of assay [4]: inhibition of 3D7 malaria parasite growth – strain 3D7 (AID 2306).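 Also: 0% = DMSO wells and 100% = chloroquine plus artemisinin control wells.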 The settings on record: P. falciparum 3D7 erythrocytic growth, LDH absorbance, 72 h; at 2 µM; active compounds read high.
The target in assay [5] is Calcium-dependent protein kinase 1 (Plasmodium falciparum (isolate 3D7)) (UniProt P62344). As to the kind of experiment: PfCDPK1 kinase inhibitors, biochemical, TCAMS library (AID 1159585; cut-off not given, nearly all actives have IC50 up to about 0.98 µM;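 also: inhibitors leave more ATP so luminescence rises with inhibition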). The settings on record: recombinant PfCDPK1, Kinase-Glo ATP depletion luminescence.
Assay [6] has as its target Plasmodium falciparum protein kinase 6 (PK6, PF3D7_1337100) (UniProt Q8IDW1). As to the kind of experiment: PfPK6 kinase inhibitors, biochemical, TCAMS library (AID 1159586). The settings on record: recombinant PfPK6, Kinase-Glo ATP depletion luminescence. Background: Kinase-Glo reads ATP consumption through a luciferase reaction.
In assay [7] the target is Protein kinase 7 (PK7), Plasmodium falciparum 3D7 (PF3D7_0213400) (UniProt Q7YTF7). As to the kind of experiment: inhibition of Plasmodium PK7 catalytic activity – biochemical, TCAMS antimalarial set, Kinase-Glo luminescence (AID 1159587). The settings on record: recombinant PfPK7, Kinase-Glo ATP depletion luminescence.
In assay [8] the target is Calcium-dependent protein kinase 4 (Plasmodium falciparum (isolate 3D7)) (UniProt Q8IBS5). As to the kind of experiment: PfCDPK4 kinase inhibitors, biochemical, TCAMS library (AID 1159588; cut-off not given, nearly all actives have IC50 up to about 0.91 µM). The settings on record: recombinant PfCDPK4, Kinase-Glo ATP depletion luminescence.

Unmarked numbers belong to inactive results. For some of these results: Potency and affinity values are given separately. Active and inactive are the calls of the source. Unless noted, no rule for the calls is given here.

For orientation: inhibition means the drop in the measured response relative to a control, in per cent.

Chain of Calcium-dependent protein kinase 4 (Plasmodium falciparum (isolate 3D7)) (Q8IBS5 whole entry, looked up): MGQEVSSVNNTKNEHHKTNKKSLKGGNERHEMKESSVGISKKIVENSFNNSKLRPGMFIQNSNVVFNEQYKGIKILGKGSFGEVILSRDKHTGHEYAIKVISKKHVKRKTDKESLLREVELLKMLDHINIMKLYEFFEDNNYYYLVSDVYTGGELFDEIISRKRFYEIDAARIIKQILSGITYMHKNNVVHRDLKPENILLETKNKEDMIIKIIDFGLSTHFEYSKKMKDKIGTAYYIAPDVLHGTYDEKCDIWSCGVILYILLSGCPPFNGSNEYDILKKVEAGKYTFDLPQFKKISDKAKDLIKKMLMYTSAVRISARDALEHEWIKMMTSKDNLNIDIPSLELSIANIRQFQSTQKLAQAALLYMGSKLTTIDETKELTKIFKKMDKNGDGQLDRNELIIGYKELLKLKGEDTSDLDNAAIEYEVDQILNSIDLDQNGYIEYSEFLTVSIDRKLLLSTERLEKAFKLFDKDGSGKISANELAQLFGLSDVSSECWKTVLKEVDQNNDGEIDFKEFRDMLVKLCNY
Chain of Protein kinase 7 (PK7), Plasmodium falciparum 3D7 (PF3D7_0213400) (Q7YTF7 1-343): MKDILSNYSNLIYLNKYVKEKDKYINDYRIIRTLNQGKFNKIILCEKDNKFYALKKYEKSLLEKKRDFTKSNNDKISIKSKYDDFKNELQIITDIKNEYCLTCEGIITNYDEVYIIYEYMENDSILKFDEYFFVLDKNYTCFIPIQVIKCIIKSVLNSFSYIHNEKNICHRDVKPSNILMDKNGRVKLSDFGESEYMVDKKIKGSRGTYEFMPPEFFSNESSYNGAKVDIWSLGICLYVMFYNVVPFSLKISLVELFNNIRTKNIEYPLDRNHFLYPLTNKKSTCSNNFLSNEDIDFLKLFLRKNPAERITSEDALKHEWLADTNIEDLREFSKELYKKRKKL
Chain of Plasmodium falciparum protein kinase 6 (PK6, PF3D7_1337100) (Q8IDW1 1-305): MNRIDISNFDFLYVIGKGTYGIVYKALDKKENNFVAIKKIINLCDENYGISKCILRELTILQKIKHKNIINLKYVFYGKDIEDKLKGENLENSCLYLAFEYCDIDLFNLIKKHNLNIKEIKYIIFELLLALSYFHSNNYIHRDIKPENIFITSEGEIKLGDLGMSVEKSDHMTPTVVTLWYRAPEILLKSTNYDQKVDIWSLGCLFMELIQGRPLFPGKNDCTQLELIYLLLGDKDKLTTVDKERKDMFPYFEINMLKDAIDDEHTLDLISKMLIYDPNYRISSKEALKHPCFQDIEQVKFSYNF
Chain of L-lactate dehydrogenase (Plasmodium falciparum (isolate CDC / Honduras)) (Q27743 whole entry, looked up): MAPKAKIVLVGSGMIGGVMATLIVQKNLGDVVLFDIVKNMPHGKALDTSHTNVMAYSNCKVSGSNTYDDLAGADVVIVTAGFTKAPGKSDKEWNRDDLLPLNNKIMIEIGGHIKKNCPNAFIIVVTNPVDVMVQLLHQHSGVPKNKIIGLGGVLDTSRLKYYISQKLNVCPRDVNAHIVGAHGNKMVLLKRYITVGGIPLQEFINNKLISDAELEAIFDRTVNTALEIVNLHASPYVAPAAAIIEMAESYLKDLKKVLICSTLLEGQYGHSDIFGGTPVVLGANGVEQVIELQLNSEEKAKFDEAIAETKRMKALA
Chain of Calcium-dependent protein kinase 1 (Plasmodium falciparum (isolate 3D7)) (P62344 whole entry, looked up): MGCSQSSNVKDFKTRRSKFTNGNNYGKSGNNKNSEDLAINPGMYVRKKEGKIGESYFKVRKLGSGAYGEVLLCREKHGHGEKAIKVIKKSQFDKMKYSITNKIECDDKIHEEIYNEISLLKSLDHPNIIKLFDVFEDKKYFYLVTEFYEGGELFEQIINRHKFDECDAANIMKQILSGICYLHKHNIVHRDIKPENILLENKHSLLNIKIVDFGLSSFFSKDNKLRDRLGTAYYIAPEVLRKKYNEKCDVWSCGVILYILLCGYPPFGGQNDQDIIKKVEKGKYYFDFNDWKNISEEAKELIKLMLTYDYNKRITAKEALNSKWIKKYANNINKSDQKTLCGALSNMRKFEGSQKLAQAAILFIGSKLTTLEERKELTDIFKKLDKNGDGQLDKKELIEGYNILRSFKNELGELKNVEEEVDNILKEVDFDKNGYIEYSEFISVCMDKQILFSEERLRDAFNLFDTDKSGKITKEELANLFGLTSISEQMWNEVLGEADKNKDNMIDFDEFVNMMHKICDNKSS

With `COc1ccc(OCCn2cc(C(=O)c3ccco3)c3ccccc32)cc1`, the growth inhibition was 61% (active) in assay [1] and 98% (active) in assay [4]. In addition, the inhibition in assay [2] was 17%; in assay [3] it was -1%. In addition, the outcome in assay [5], in assay [6], in assay [7] and in assay [8] was inactive.
For the compound `O=S(=O)(NCCN1CCCC1)c1ccc(-c2ccc(CNC3Cc4ccccc4C3)cc2)cc1F`, the growth inhibition was 75% (active) in assay [1] and 101% (active) in assay [4]. Further, the inhibition was 33% in assay [2] and -1% in assay [3]. Further, the result in assay [5], in assay [6], in assay [7] and in assay [8] was inactive.
On to `CCN(CC)CCN(Cc1ccc(-c2ccc(C(F)(F)F)cc2)cc1)C(=O)Cn1c(CCc2cccc(F)c2F)nc(=O)c2ccc(C)cc21`, for which the values for the growth inhibition in assay [1] and in assay [4] were 58% (active) and 99% (active), respectively. The inhibition was 39% in assay [2] and -2% in assay [3]. Further, the result in assay [5], in assay [6], in assay [7] and in assay [8] was inactive.
Take `O=C(Nc1ccc([N+](=O)[O-])cc1Cl)c1cc(Br)cc(Cc2ccccc2)c1O`: the growth inhibition was 96% (active) in assay [1] and 84% (active) in assay [4]. The inhibition was 75% (active) in assay [2] and -1% in assay [3]. Moreover, the result in assay [5], in assay [6], in assay [7] and in assay [8] was inactive.
As to `O=C(Nc1ccc(-c2nc3ccccc3[nH]2)cc1)C1CCN(Cc2cccc(F)c2F)CC1`, the growth inhibition in assay [1] is 51% (active); in assay [4] it was 97% (active). The inhibition in assay [2] was 23%; in assay [3] it was 2%. The outcome in assay [5], in assay [6], in assay [7] and in assay [8] was inactive.
Turning to `COc1ccccc1C1CCN(C2CCC(NC(=O)/C=C/c3cc(F)c(F)cc3F)CC2)CC1` (stereo not given), the results for the growth inhibition in assay [1] and in assay [4] were 0% and 85% (active), respectively. In addition, the inhibition in assay [2] is 39%; in assay [3], -5%. Also, the outcome in assay [5], in assay [6], in assay [7] and in assay [8] was inactive.
For `CC(C)CNCc1ccc(-c2ccc(CN(CCCN3CCN(C)CC3)C(=O)CCC3CCCC3)cc2)cc1`, the growth inhibition in assay [1] was 87% (active); in assay [4], 96% (active). Also, the figures for the inhibition in assay [2] and in assay [3] were 50% (active) and 5%, respectively. The result in assay [5], in assay [6], in assay [7] and in assay [8] was inactive.
On to `N#Cc1ccc(N(CCOc2ccc3c(c2)CCC(=O)N3)Cc2ccccc2C(F)(F)F)cc1C(F)(F)F`, for which the growth inhibition in assay [1] is 64% (active); in assay [4], 98% (active). For the same compound, the inhibition in assay [2] is 19%; in assay [3] it was 1%. The outcome in assay [5], in assay [6], in assay [7] and in assay [8] was inactive.
Turning to `O=C(Nc1ccc(C(=O)Nc2ccc(C3=NCCN3)cc2)cc1)Nc1ccc(C2=NCCN2)cc1`, the growth inhibition is 95% (active) in assay [1] and 94% (active) in assay [4]. Further, the inhibition in assay [2] was -8%; in assay [3], -7%. Moreover, the outcome in assay [5], in assay [6], in assay [7] and in assay [8] was inactive.
As to `Cc1oc(-c2cccc(Oc3ccccc3)c2)nc1CN(Cc1cnn(C)c1)C(C)C`, the results for the growth inhibition in assay [1] and in assay [4] were 61% (active) and 89% (active), respectively. In addition, the values for the inhibition in assay [2] and in assay [3] were 22% and 2%, respectively. The result in assay [5], in assay [6], in assay [7] and in assay [8] was inactive.
For the compound `COc1ccccc1NC(=O)Nc1cccc(-c2ccc(-c3nc4ccc(C(F)(F)F)cc4[nH]3)cc2)c1`, the growth inhibition in assay [1] was 76% (active); in assay [4] it was 100% (active). In addition, the inhibition in assay [2] was 28%; in assay [3], 5%. The result in assay [5], in assay [6], in assay [7] and in assay [8] was inactive.
With `CCc1c[nH]c2c(N3CCCC3=O)cc(C(=O)N[C@@H](Cc3ccccc3)[C@H](O)CNC(C)(C)CCCC(C)C)cc12`, the growth inhibition was 97% (active) in assay [1] and 96% (active) in assay [4]. Moreover, the figures for the inhibition in assay [2] and in assay [3] were 22% and 1%, respectively. In addition, the result in assay [5], in assay [6], in assay [7] and in assay [8] was inactive.
`CC(CN1CCN(C)CC1)C(=O)Nc1ccc(-c2cccc(-c3nc4ccc(F)cc4[nH]3)c2)cc1` (stereo not given): the growth inhibition in assay [1] was 99% (active); in assay [4], 100% (active). In addition, the inhibition is 8% in assay [2] and 0% in assay [3]. Moreover, the outcome in assay [5], in assay [6], in assay [7] and in assay [8] was inactive.
Regarding `Cc1nc2ccc3ccc(CNc4ccc(C(=O)CC(CCC(=O)O)C(=O)O)cc4)cc3c2c(=O)[nH]1` (stereo not given), the growth inhibition in assay [1] was 96% (active); in assay [4], 95% (active). In addition, the results for the inhibition in assay [2] and in assay [3] were 51% (active) and -1%, respectively. Further, the outcome in assay [5], in assay [6], in assay [7] and in assay [8] was inactive.
Consider `COc1ccc(N(c2nc(-c3cc(Cl)ccc3Cl)cs2)C2CCNC2)cc1` (stereo not given), for which the growth inhibition in assay [1] is 9%; in assay [4] it was 95% (active). Moreover, the results for the inhibition in assay [2] and in assay [3] were 21% and 3%, respectively. Besides, the outcome in assay [5], in assay [6], in assay [7] and in assay [8] was inactive.
On to `Cc1cc(-c2ccc3c(c2)CCN(CCC2CCC(NC(=O)/C=C/c4ccccc4F)CC2)CC3)on1` (stereo not given), for which the growth inhibition was 13% in assay [1] and 94% (active) in assay [4]. Also, the inhibition in assay [2] is 26%; in assay [3], -4%. Besides, the result in assay [5], in assay [6], in assay [7] and in assay [8] was inactive.
On to `CCN(CC)C(=NCCCCCCN=C(NC(N)=NCc1ccc(Cl)cc1)N(CC)CC)NC(N)=NCc1ccc(Cl)cc1`, for which the growth inhibition in assay [1] and in assay [4] was 100% (active) each time. Besides, the values for the inhibition in assay [2] and in assay [3] were 18% and -3%, respectively. Further, the result in assay [5], in assay [6], in assay [7] and in assay [8] was inactive.
In the case of `O=C1C[C@@H]([S@@](=O)Cc2nccs2)N1CCOCCCCCCc1ccc(Cl)cc1`, the figures for the growth inhibition in assay [1] and in assay [4] were 0% and 91% (active), respectively. Besides, the inhibition in assay [2] was -4%; in assay [3], 1%. The outcome in assay [5], in assay [6], in assay [7] and in assay [8] was inactive.
Consider `COc1ccc2nc(C)cc(NCc3cccc4ccccc34)c2c1`, for which the growth inhibition in assay [1] was 72% (active); in assay [4] it was 102% (active). The inhibition in assay [2] was 28%; in assay [3], -7%. Further, the outcome in assay [5], in assay [6], in assay [7] and in assay [8] was inactive.
On to `O=C(Cc1ccc(NC(=O)c2ccc(O)c(-c3ccc(Cl)c(Cl)c3)c2)cc1)NCCc1ccc(Cl)c(Cl)c1`, for which the growth inhibition in assay [1] is 88% (active); in assay [4], 99% (active). Moreover, the inhibition in assay [2] was -6%; in assay [3], 2%. The outcome in assay [5], in assay [6], in assay [7] and in assay [8] was inactive.

Source of the values: PubChem BioAssay.
